# Results as given in PubChem BioAssay.
# A number with no mark means an inactive call. Active and inactive are the calls of the source.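 Rule for the calls: active = viability at or under a set limit in both replicates, limit being median viability minus 3 SD (cut at about 48% in these data, passing the limit was not always enough); inconclusive = at or under the limit in just one replicate; inactive = at or above the limit in both replicates.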
# Experiment: growth inhibitors of H69AR lung tumor, primary screen, human, duplicate replicates (AID 580);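 note: 100% = mean luminescence of untreated wells and 0% = no signal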
# Details: H69AR lung tumor cells viability, ATP luminescence, 72 h; at 10 µM; active compounds read low
row,SMILES,viability
1,CCn1cnc2sc(C(=O)Nc3ccc4c(c3)OCO4)c(C)c2c1=O,94%
2,CC1CC(C)CN(CC(=O)Nc2ccc(S(N)(=O)=O)cc2)C1 (configuration not stated),84.9%
3,Cc1ccc(S(=O)(=O)N2CCN(C(=O)CSC3CCCC3)CC2)c(C)c1,81.6%
4,COc1ccc(C(=O)Nc2nc(C)c(C(=O)N(C)C)s2)cc1OC,94.9%
5,C=CCOC(=O)CC(NC(=O)c1ccccc1)c1ccccc1 (configuration not stated),105%
6,Cc1nc(Sc2cccn2C)c(C(F)(F)F)c(=O)[nH]1,96.3%
7,O=C(OCC(=O)c1ccccc1Br)c1ccccn1,86.8%
8,CCCCSc1nnc([C@H](C)NC(=O)OC(C)(C)C)o1,90.3%
9,CCOc1ccccc1C1N(c2ccc(F)cc2)C(=O)C2CCCN21 (configuration not stated),99%
10,CCOc1ncccc1C(=O)Nc1ccc(Cl)cc1,79.8%
11,O=C(CSc1nc(N2CCCCC2)nc(N2CCCCC2)n1)Nc1nccs1,77.3%
12,O=C(Nc1ncnc2sc3c(c12)CCC3)c1ccco1,80.1%
13,CCc1nnc(SCc2cn3c(C)cc(C)nc3n2)n1N,108%
14,O=C(c1ccco1)N1CCN(c2nc(C(F)(F)F)nc3c2nnn3Cc2ccccc2)CC1,73.3%
15,O=C(CSc1nnc(-c2ccccc2)o1)NC1CCCCC1,98.5%
16,Cn1c(Cl)cnc1C1CC(=O)c2cc(Cl)ccc2O1 (configuration not stated),2.09% (active)
17,C1COC(NC(C2CC2)C2CC2)=N1,84.9%
